Laboratory results published in PubChem BioAssay.
Unmarked numbers belong to inactive results. Records with an inconclusive call do not appear. Activity calls are given as the source filed them.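 The calls were made as follows, unless noted: active = inhibition over a set limit, the all-compound mean plus 3 SD, in both replicate runs; inconclusive = over that limit in just one replicate run; inactive = at or under that limit in both runs.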

experiment: viability of PTEN-null HCT116 cells – cell-based, HCT116 clonal line, CellTiter-Glo, pilot screen (AID 824;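 active = viability at or below 27.92% in each of two runs, the all-compound median minus 4 SD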;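 also: 0% = 20 µM Hyamine control and 100% = vehicle cell control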); conditions: HCT116 PTEN-deleted viability, 60 h, at 10 µM, hits give low values

| Compound | viability |
| --- | --- |
| COCCNC(=O)c1cc(-c2cccs2)on1 | 70.6% |
| CC(C)c1nnc(NC(=O)C2CCCCC2)s1 | 97.1% |
| Cc1nc2ccc(S(=O)(=O)NC(C(=O)Nc3nccs3)C(C)C)cc2s1 (stereo not given) | 104% |
| O=C(Cn1c(=O)[nH]c2ccsc2c1=O)NC1CCCCCC1 | 99.2% |
| CCCCN(C)Cc1c(O)ccc2c(-c3ccccc3)cc(=O)oc12 | 93.6% |
| O=C(CN1CCN(Cc2ccccc2F)C1=O)NCc1cccnc1 | 94.6% |
| O=c1c2ccccc2nc2n1CCN2 | 104% |
| O=C(CSc1nnc(Cn2c(=O)sc3ccccc32)n1-c1ccccc1)Nc1nccs1 | 90% |
| Cc1ccc(-n2nc(C)c3cc(C(=O)O)sc32)cc1 | 94.9% |
| CCOC(=O)c1oc2c(CN3CCN(C)CC3)c(O)ccc2c(=O)c1-c1ccccc1OC | 94% |
| CCCCn1c(NCc2ccccc2O)nc2ccccc21 | 75.1% |
| Cc1cc2ncc(-c3ccc(Cl)cc3)c(N)n2n1 | 85.4% |
| CC1(C(=O)NC2CCCCC2)CCC(=O)N1Cc1cccs1 (stereo not given) | 93.7% |
| CCc1cc(=O)n2[nH]c(C)c(-c3ccccc3OC)c2n1 | 105% |
| Cc1nnc(SCCn2c(N3CCC(Cc4ccccc4)CC3)nc3c2c(=O)[nH]c(=O)n3C)s1 | 75.7% |
| O=C(C1CCCN(S(=O)(=O)c2cccnc2)C1)N1CCn2c1nc1ccccc12 (stereo not given) | 99.3% |
| CCOC(=O)c1ccc(NC(=O)Cn2cc3c(n2)CCC(C)C3)cc1 (stereo not given) | 106% |
| Cc1cc(C)cc(N(CC(=O)Nc2cccc(C)n2)S(=O)(=O)c2c(C)noc2C)c1 | 71.9% |
| COc1ccc(-c2nnc(SCC(=O)N3CCOCC3)o2)cc1OC | 110% |
| Cc1c(C(=O)OCc2ccccc2)[nH]c2c1C(=O)CC(c1ccco1)C2 (stereo not given) | 18.2% (active) |

| Compound | viability |
| --- | --- |
| CCCn1cc(SCC(N)=O)c2ccccc21 | 95.6% |
| CC1CCCCN1CCNC(=O)C1CCN(S(=O)(=O)c2cccc3cccnc23)CC1 (stereo not given) | 97.9% |
| Cc1onc(-c2ccccc2Cl)c1C(=O)N1CCc2ccccc21 | 87.1% |
| O=C(c1ccc(CNc2c(N3CCCC3)c(=O)c2=O)cc1)N1CCc2ccccc2C1 | 91% |
| Cc1cccc(-n2ncc3c(NCc4cccnc4)ncnc32)c1 | 87.5% |
| COc1cccc2cc(C(=O)OC3CCN(C)CC3)c(=O)oc12 | 107% |
| CCOc1ccccc1NC(=O)CC1Nc2cc(C)c(C)cc2NC1=O (stereo not given) | 77.8% |
| COC(=O)C(C)Sc1nnc2n(-c3cccc(C)c3)c(=O)c3c4c(sc3n12)CCCC4 (stereo not given) | 85.5% |
| Cc1c(NC(=O)C2CCCCN2S(=O)(=O)c2ccc(Cl)cc2)c(=O)n(-c2ccccc2)n1C (stereo not given) | 103% |
| CCC(=O)c1cc(F)c(N2CCN(C(=O)c3ccco3)CC2)cc1C | 88.3% |
| Cc1cccc(C2CC(c3ccccc3)Nc3nc(N)nn32)c1 (stereo not given) | 88.2% |
| Cc1ccc(C)c(NC(=O)CSc2nnc(-c3ccccc3)o2)c1 | 97.2% |
| CCCCN(CC)CCNC(=O)c1cc2c(C)nc3ccccc3c2o1 | 84% |
| O=C(Nc1ccccc1)C1=C(O)CC(c2ccoc2)CC1=Nc1ccccc1 (stereo not given) | 70.3% |
| COc1ccc(OCc2nc(C#N)c(N3CCN(c4ccc(OC)cc4)CC3)o2)cc1 | 73.5% |
| CCOc1cccc(OCCCCn2ccnc2)c1 | 62.3% |
| COc1ccc(OC)c(C2CC(=O)NC(SC)=C2C#N)c1 (stereo not given) | 92.6% |
| Cc1cc(NC(=O)c2cccc(S(=O)(=O)N3CC(c4ccccc4)CC3=O)c2)no1 (stereo not given) | 90.5% |
| O=C(Cn1nc(Cc2ccncc2)c2ccccc2c1=O)N1CCN(C(=O)c2ccco2)CC1 | 107% |
| COC(=O)c1sc(NC(=O)COc2ccccc2OC)nc1C | 101% |

experiment: RAM pathway blockade in budding yeast – dse1pr::URA3 reporter, 5-FOA selection, pilot screen (AID 869);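 also: 0% = DMSO wells with no growth and 100% = 10 µM 1-NA-PP1 with full growth; RAM network block rescues cells from 5-FOA so hits raise OD615 growth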; conditions: S. cerevisiae dse1pr::URA3 5-FOA growth, OD615, 2 d; at 10 µM; hits give high values; strain carries analog-sensitive mutant Cbk1 kinase

| Compound | inhibition |
| --- | --- |
| COCCNC(=O)c1cc(-c2cccs2)on1 | 0.105% |
| CC(C)c1nnc(NC(=O)C2CCCCC2)s1 | -0.59% |
| Cc1nc2ccc(S(=O)(=O)NC(C(=O)Nc3nccs3)C(C)C)cc2s1 (stereo not given) | 1.99% |
| O=C(Cn1c(=O)[nH]c2ccsc2c1=O)NC1CCCCCC1 | 0.875% |
| CCCCN(C)Cc1c(O)ccc2c(-c3ccccc3)cc(=O)oc12 | 0.605% |
| O=C(CN1CCN(Cc2ccccc2F)C1=O)NCc1cccnc1 | 0.605% |
| O=c1c2ccccc2nc2n1CCN2 | 1.84% |
| O=C(CSc1nnc(Cn2c(=O)sc3ccccc32)n1-c1ccccc1)Nc1nccs1 | 2.44% |
| Cc1ccc(-n2nc(C)c3cc(C(=O)O)sc32)cc1 | 2.74% |
| CCOC(=O)c1oc2c(CN3CCN(C)CC3)c(O)ccc2c(=O)c1-c1ccccc1OC | 3.98% |
| CCCCn1c(NCc2ccccc2O)nc2ccccc21 | 0.34% |
| Cc1cc2ncc(-c3ccc(Cl)cc3)c(N)n2n1 | 1.27% |
| CC1(C(=O)NC2CCCCC2)CCC(=O)N1Cc1cccs1 (stereo not given) | 3.65% |
| CCc1cc(=O)n2[nH]c(C)c(-c3ccccc3OC)c2n1 | 2.31% |
| Cc1nnc(SCCn2c(N3CCC(Cc4ccccc4)CC3)nc3c2c(=O)[nH]c(=O)n3C)s1 | 3.93% |
| O=C(C1CCCN(S(=O)(=O)c2cccnc2)C1)N1CCn2c1nc1ccccc12 (stereo not given) | 0.46% |
| CCOC(=O)c1ccc(NC(=O)Cn2cc3c(n2)CCC(C)C3)cc1 (stereo not given) | 1.92% |
| Cc1cc(C)cc(N(CC(=O)Nc2cccc(C)n2)S(=O)(=O)c2c(C)noc2C)c1 | 0.94% |
| COc1ccc(-c2nnc(SCC(=O)N3CCOCC3)o2)cc1OC | 1.16% |
| Cc1c(C(=O)OCc2ccccc2)[nH]c2c1C(=O)CC(c1ccco1)C2 (stereo not given) | 1.69% |

| Compound | inhibition |
| --- | --- |
| CCCn1cc(SCC(N)=O)c2ccccc21 | 0.545% |
| CC1CCCCN1CCNC(=O)C1CCN(S(=O)(=O)c2cccc3cccnc23)CC1 (stereo not given) | 2.46% |
| Cc1onc(-c2ccccc2Cl)c1C(=O)N1CCc2ccccc21 | 2.23% |
| O=C(c1ccc(CNc2c(N3CCCC3)c(=O)c2=O)cc1)N1CCc2ccccc2C1 | 0.36% |
| Cc1cccc(-n2ncc3c(NCc4cccnc4)ncnc32)c1 | 2.54% |
| COc1cccc2cc(C(=O)OC3CCN(C)CC3)c(=O)oc12 | -0.245% |
| CCOc1ccccc1NC(=O)CC1Nc2cc(C)c(C)cc2NC1=O (stereo not given) | 0.04% |
| COC(=O)C(C)Sc1nnc2n(-c3cccc(C)c3)c(=O)c3c4c(sc3n12)CCCC4 (stereo not given) | 0.06% |
| Cc1c(NC(=O)C2CCCCN2S(=O)(=O)c2ccc(Cl)cc2)c(=O)n(-c2ccccc2)n1C (stereo not given) | 0.76% |
| CCC(=O)c1cc(F)c(N2CCN(C(=O)c3ccco3)CC2)cc1C | 1.4% |
| Cc1cccc(C2CC(c3ccccc3)Nc3nc(N)nn32)c1 (stereo not given) | -0.64% |
| Cc1ccc(C)c(NC(=O)CSc2nnc(-c3ccccc3)o2)c1 | 0.49% |
| CCCCN(CC)CCNC(=O)c1cc2c(C)nc3ccccc3c2o1 | 0.07% |
| O=C(Nc1ccccc1)C1=C(O)CC(c2ccoc2)CC1=Nc1ccccc1 (stereo not given) | 1.05% |
| COc1ccc(OCc2nc(C#N)c(N3CCN(c4ccc(OC)cc4)CC3)o2)cc1 | 1.06% |
| CCOc1cccc(OCCCCn2ccnc2)c1 | 2.19% |
| COc1ccc(OC)c(C2CC(=O)NC(SC)=C2C#N)c1 (stereo not given) | -0.015% |
| Cc1cc(NC(=O)c2cccc(S(=O)(=O)N3CC(c4ccccc4)CC3=O)c2)no1 (stereo not given) | 1.83% |
| O=C(Cn1nc(Cc2ccncc2)c2ccccc2c1=O)N1CCN(C(=O)c2ccco2)CC1 | 1.01% |
| COC(=O)c1sc(NC(=O)COc2ccccc2OC)nc1C | 1.06% |
